Assay [1] addresses T1, Hexokinase-4 (Homo sapiens) + Glucokinase regulatory protein (Homo sapiens) (UniProt P35557+Q14397). In words: qHTS assay for inhibitors of recombinant human GCK-GKRP interaction: Diaphorase-coupled assay (AID 743205). Summed up:
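A kinetic fluorescence read (Ex 525/Em 590 nm, every minute for 30 minutes) tracked resorufin from a G6PDH-diaphorase coupled GCK reaction. It contained 10 nM GST-GCK, 10 nM FLAG-GKRP, 5 mM glucose, 0.4 mM ATP in Hepes pH 7.6. Normalized to with/without-enzyme DMSO controls.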

The target of assay [2] is T1, Hexokinase-4 (Homo sapiens) + Glucokinase regulatory protein (Homo sapiens). Briefly: qHTS assay for inhibitors of recombinant human GCK-GKRP interaction: ADP-Glo assay (AID 743206).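 Also: plate controls were DMSO plus enzyme for no effect and no enzyme for full effect.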 Summed up: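 Pin-transferred compounds meet a 15 nM GST-GCK/15 nM FLAG-GKRP/2 uM S6P mix (dispense concentrations). ATP is then added to 0.4 mM final with 5 mM glucose, and the reaction runs 60 min at room temperature. ADP is quantified luminescently.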

The target is the same in assay [3]. In words: qHTS assay for inhibitors of recombinant human GCK-GKRP interaction: HTRF assay (AID 743207).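 Also: 0% = DMSO with GCK present and -100% = DMSO wells lacking GCK.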 The procedure, abridged: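 After 60 min equilibration at room temperature with anti-FLAG XL665 and anti-GST antibodies, FRET ratio (665/615 nm, excitation 320 nm) was read. Proteins: GST-GCK and FLAG-GKRP, each 5 nM, plus 2 uM S6P, pH 7.1 buffer; GCK-free wells define minimum signal.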

Assay [4] in a line: qHTS assay for measurement of the activity of small molecule inhibitors on Zika virus induced Caspase-3 activity in human iPSC derived neural progenitor cells (hNPCs) (AID 1224857). Also: % of control where 0% means no effect; nearly all actives have a fitted effect of over 65% in size. The procedure, abridged:
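In medium with heparin 2 ug/ml and cyclopamine 2 uM, hNPCs (350 cells/well) received compound for one hour and then Zika virus at 2 FFU/cell; caspase activity was measured by Caspase-Glo 3/7 luminescence 6 h post-infection.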
In general terms: In qHTS, concentration-response curves come from the screen itself.

Assay [5] can be described thus: qHTS assay for measurement of the activity of small molecule inhibitors on Zika virus induced Caspase-3 activity in human astrocytoma cells (AID 1224859).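 Also: plate controls were ZIKV-infected untreated cells for no effect and uninfected cells for full effect.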 The procedure, abridged:
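A cell-based luminescent caspase-3/7 assay used SNB-19 cells infected with ZIKV (2 FFU/cell) for 6 h following 1 h compound pretreatment.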

The nature of assay [6]: Natriuretic polypeptide receptor (hNpr1) antagonism - Pilot counterscreen GloSensor control cell line (AID 1347045; calls by dose curve; also: potency is read from the fitted curve at half-maximal effect). Summed up: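 Cells were first seeded and incubated overnight at 37C, then loaded with 2% GloSensor substrate for 2 h. Compounds were added for 30 min at room temperature, followed by a baseline read, 50 uM SNP and a final read after 20 min.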
In general terms: Counterscreens check selectivity or assay interference.

Assay [7] has as its target Atrial natriuretic peptide receptor 1 (Homo sapiens) (UniProt P16066). In words: Natriuretic polypeptide receptor (hNpr1) antagonism - Pilot screen (AID 1347049; calls by dose curve;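 also: HEK293 cells with hNpr1 and GloSensor cGMP luciferase stimulated by 0.1 nM hNppA; agonist-evoked cGMP luminescence read 20 min after hNppA addition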; also: potency is read from the fitted curve at half-maximal effect). The procedure, abridged: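 Receptor antagonism read as cGMP-dependent luminescence in hNpr1/pGS-40F HEK293 cells: pre-read after 30 min compound exposure, post-read 20 min after hNppA agonist at 0.1 nM final, all at room temperature, protected from light; A-71915 titration as control.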

Assay [8] addresses Atrial natriuretic peptide receptor 2 (Homo sapiens) (UniProt P20594). In words: Natriuretic polypeptide receptor (hNpr2) antagonism - Pilot subtype selectivity assay (AID 1347050; calls by dose curve; also: potency is read from the fitted curve at half-maximal effect). Summed up:
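Antagonist mode: compounds (LOPAC1280, seven 1:5 dilutions) added 30 min before 1 nM hNppC stimulation of hNpr2-HEK293 cGMP-sensor cells; luminescence read before and 20 min after agonist at ambient temperature.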

Assay [9] is described as follows: P-glycoprotein substrates identified in KB-3-1 adenocarcinoma cell line, qHTS therapeutic library screen (AID 1346986). Also: nearly all actives have a fitted effect of over 60% in size.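 Also: potency is read from the fitted curve at half-maximal effect; potency is for cytotoxicity meaning loss of cell viability.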 The procedure, abridged: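 Viability read by CellTiter-Glo after 72 h compound exposure in dose-response of KB-3-1 and KB-8-5-11 (P-gp-high) cells. Hits needed AC50 < 10 uM, >50% maximum response and curve class -1.1 to -2.4. Cherry-picks retested ± tariquidar, including pcDNA/MDR-19 HEK-293 pair.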

Assay [10] is described as follows: P-glycoprotein substrates identified in KB-8-5-11 adenocarcinoma cell line, qHTS therapeutic library screen (AID 1346987). Also: nearly all actives have a fitted effect of over 65% in size. Also: potency is read from the fitted curve at half-maximal effect. The procedure, abridged:
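Luminescence from CellTiter-Glo, read 5 min after addition, quantified survival of KB-8-5-11 (P-gp-overexpressing) cells exposed to compounds for 72 h. AC50 was derived from concentration-response curves.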

Assay [11] can be described thus: qHTS Assay for Identifying Gametocytocidal Compounds (AID 743244).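 Also: % is scaled to controls: 0 for no effect and ±100 for the full control effect; actives lower the fluorescent signal which means gametocytes are killed.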 The note with it: P. falciparum 3D7 stage III-V gametocytes, alamarBlue, 72 h; max response: hits give low values. The procedure, abridged:
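In this qHTS viability screen, late-stage 3D7 gametocytes are incubated with compound for 72 h, then with alamarBlue for 24 h; reduced resorufin fluorescence marks killing.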

Unmarked numbers belong to inactive results. Inconclusive results are not listed. Calls of active or inactive are those of the source. Unless noted, calls follow the shape of the dose curve; as a rule, active = well fitted curve in the direction sought with a large enough effect; inconclusive = small, poorly fitted or top-dose-only effect, or another doubt; inactive = no such curve, though single readings can be large; an effect the other way counts as inactive or inconclusive. Residues, ends and D or L forms follow the SMILES beside them. *: point of attachment. Cbz = O=C(OCc1ccccc1)*

Sequence of Atrial natriuretic peptide receptor 1 (Homo sapiens) (P16066 whole entry, looked up): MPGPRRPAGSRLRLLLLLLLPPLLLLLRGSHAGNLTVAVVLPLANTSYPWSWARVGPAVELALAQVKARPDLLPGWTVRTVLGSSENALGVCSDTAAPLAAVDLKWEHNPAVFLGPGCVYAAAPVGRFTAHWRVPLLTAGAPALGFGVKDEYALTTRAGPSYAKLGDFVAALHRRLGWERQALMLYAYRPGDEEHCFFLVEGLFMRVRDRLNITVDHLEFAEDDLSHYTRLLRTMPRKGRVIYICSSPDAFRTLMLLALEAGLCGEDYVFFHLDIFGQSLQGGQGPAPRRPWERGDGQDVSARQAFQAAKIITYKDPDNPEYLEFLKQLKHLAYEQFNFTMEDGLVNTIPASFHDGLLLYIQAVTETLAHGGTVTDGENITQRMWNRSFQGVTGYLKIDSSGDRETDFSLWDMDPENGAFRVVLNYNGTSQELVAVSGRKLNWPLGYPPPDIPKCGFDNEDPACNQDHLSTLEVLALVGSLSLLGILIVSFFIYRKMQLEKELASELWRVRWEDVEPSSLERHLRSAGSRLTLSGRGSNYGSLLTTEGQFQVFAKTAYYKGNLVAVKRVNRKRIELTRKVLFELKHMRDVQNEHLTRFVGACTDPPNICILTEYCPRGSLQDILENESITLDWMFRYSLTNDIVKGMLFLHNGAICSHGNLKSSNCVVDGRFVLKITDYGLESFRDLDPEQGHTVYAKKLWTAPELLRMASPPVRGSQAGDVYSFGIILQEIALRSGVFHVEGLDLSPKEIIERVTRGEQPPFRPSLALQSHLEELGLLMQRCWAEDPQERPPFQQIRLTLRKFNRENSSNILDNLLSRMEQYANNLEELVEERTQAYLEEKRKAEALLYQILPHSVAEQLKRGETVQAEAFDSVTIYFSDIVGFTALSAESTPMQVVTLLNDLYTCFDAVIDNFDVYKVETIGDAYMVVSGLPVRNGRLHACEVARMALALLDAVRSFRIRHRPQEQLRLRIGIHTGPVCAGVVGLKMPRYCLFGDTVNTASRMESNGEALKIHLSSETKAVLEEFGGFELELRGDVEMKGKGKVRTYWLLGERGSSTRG
T1 sequence (P35557 whole entry, looked up): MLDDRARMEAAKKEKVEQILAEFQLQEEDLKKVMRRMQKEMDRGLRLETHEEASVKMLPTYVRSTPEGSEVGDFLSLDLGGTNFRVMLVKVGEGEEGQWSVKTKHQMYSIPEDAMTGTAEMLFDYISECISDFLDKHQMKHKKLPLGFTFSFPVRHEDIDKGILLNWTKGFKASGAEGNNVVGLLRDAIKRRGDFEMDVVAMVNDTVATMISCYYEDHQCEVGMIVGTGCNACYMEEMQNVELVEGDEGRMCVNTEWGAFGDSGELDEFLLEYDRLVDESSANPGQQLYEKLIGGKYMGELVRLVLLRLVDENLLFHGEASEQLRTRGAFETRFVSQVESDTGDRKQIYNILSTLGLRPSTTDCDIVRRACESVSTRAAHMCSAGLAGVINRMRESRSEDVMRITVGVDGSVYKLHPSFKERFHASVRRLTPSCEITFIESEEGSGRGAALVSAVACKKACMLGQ
T1 sequence (Q14397 whole entry, looked up): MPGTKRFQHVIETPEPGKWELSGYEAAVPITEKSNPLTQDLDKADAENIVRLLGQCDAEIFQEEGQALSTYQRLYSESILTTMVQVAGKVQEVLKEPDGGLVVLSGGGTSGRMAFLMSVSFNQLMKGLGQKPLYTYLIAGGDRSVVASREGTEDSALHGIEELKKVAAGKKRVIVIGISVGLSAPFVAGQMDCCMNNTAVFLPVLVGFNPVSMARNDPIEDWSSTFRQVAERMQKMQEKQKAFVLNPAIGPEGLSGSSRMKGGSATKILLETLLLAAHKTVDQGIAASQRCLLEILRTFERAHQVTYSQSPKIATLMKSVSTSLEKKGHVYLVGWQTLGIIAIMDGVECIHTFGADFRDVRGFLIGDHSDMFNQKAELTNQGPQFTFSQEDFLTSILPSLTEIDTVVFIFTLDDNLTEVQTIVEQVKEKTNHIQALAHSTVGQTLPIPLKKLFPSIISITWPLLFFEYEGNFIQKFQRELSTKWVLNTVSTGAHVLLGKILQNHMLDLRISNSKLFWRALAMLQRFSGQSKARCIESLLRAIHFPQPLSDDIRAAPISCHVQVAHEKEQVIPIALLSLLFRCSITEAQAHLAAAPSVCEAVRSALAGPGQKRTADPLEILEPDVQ
Sequence of Atrial natriuretic peptide receptor 2 (Homo sapiens) (P20594 whole entry, looked up): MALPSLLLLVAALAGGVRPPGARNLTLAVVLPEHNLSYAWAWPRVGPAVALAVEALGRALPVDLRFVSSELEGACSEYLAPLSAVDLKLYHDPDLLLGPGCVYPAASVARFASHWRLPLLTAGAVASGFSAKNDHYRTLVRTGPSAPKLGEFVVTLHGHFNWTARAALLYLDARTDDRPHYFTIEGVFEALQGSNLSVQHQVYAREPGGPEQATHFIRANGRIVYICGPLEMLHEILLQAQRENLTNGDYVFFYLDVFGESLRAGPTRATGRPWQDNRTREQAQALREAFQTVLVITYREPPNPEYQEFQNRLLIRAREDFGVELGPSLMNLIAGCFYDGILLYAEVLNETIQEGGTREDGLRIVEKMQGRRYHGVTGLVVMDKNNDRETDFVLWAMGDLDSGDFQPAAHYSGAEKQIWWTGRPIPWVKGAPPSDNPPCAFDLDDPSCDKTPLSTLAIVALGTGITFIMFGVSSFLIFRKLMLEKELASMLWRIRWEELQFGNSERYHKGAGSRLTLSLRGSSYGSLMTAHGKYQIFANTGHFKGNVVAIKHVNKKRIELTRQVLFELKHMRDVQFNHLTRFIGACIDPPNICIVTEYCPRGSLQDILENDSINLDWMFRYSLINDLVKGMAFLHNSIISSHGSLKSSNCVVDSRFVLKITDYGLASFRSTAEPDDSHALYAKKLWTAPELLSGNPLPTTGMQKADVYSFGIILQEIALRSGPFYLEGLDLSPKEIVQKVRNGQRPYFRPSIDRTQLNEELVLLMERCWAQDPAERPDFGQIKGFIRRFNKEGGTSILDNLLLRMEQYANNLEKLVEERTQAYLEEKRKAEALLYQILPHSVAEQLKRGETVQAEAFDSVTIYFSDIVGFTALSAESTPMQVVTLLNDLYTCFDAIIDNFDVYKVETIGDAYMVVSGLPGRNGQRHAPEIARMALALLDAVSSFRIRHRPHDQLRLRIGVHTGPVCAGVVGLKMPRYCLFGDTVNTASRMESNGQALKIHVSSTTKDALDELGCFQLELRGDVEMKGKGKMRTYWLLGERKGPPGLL

Take `OC1(c2ccc(Cl)cc2)CCN(Cc2c[nH]c3ccccc23)CC1`: the Potency entry in assay [1], in assay [2], in [3], in [4], in assay [5] and in assay [6] was “inactive” in each case. For the same molecule, the Potency result in assay [7] and in [8] was “inactive” each time.

`O=c1[nH]c(=O)c2nc3ccccc3nc2[nH]1`: the Potency result in assay [1], in assay [2], in assay [3], in [4], in assay [5] and in assay [6] was “inactive” in each case. The Potency entry in [7] and in assay [8] was “inactive” in each case.

For the molecule `c1ccc2nc(C3=NCCN3)ccc2c1`, the Potency entry in [1], in assay [2], in [3], in [4], in assay [5] and in [6] was “inactive” throughout. The Potency result in [7] and in [8] was “inactive” each time.

With `COc1ccc2c(c1)CCC1C2CC[C@@]2(C)C1CC[C@@H]2NCCCCCCN1C(=O)C=CC1=O` (stereo partly specified), the Potency entry in [1], in [2], in assay [3], in assay [4], in assay [5] and in assay [6] was “inactive” throughout. In addition, the Potency result in assay [7] and in assay [8] was “inactive” throughout.

As to `CN1CCc2cc(Cl)c(O)cc2[C@@H](c2ccccc2)C1`, the Potency entry in [1], in assay [2], in assay [3], in assay [4], in assay [5] and in assay [6] was “inactive” each time. Further, the Potency result in [7] and in assay [8] was “inactive” throughout.

`O=C1Cc2c([nH]c3ccc(Br)cc23)-c2ccccc2N1`: the Potency entry in [1], in [2], in [3], in [4] and in assay [5] was “inactive” each time. For the same molecule, the Potency in assay [9] was 11600 nM (active).

With `COc1cc(C(O)C(=O)O)ccc1O` (stereo unspecified), the Potency result in [1], in assay [2], in assay [3], in [4], in assay [5] and in assay [6] was “inactive” each time. The Potency result in assay [7] and in assay [8] was “inactive” each time.

For `Cc1cccc(C2CN(C)CCc3c2cc(O)c(O)c3Cl)c1` (stereo unspecified), the Potency result in [1], in assay [2], in assay [3], in assay [4], in assay [5] and in assay [6] was “inactive” in each case. Moreover, the Potency entry in assay [7] and in [8] was “inactive” throughout.

Consider `N#Cc1cc([N+](=O)[O-])c2sc(C(N)=O)[n+]([O-])c2c1`, for which the Potency entry in assay [1], in assay [2], in assay [4], in [5], in assay [9] and in assay [10] was “inactive” each time. Besides, the Potency result in assay [7] and in assay [8] was “inactive” each time. In addition, the Potency in assay [6] is 14700 nM (active).

`N[C@H](C(=O)O)c1cc(O)cc(O)c1`: the Potency result in [1], in assay [2], in assay [3], in assay [4], in assay [5] and in assay [6] was “inactive” each time. Also, the Potency result in assay [7] and in assay [8] was “inactive” in each case.

As for `C=CCN1CCc2c(cc(O)c(O)c2Br)[C@@H](c2ccccc2)C1`, the Potency entry in assay [1], in assay [2], in assay [3], in assay [4], in assay [5] and in [6] was “inactive” each time. In addition, the Potency result in assay [7] and in assay [8] was “inactive” each time.

As to `Nc1ncnc2c1c(-c1ccc(Oc3ccccc3)cc1)cn2C1CCCC1`, the Potency entry in [1], in assay [2], in assay [4], in assay [5], in [7] and in [8] was “inactive” in each case. In assay [11], the max response was 4.42%. The figures for the Potency in [9] and in [10] were 1640 nM (active) and 14600 nM (active), respectively.

In the case of `C=CCN1CCc2c(cc(O)c(O)c2Cl)C(c2ccccc2)C1` (stereo unspecified), the Potency result in [1], in assay [2], in assay [3], in assay [4], in assay [5] and in assay [6] was “inactive” throughout. In addition, the Potency entry in assay [7] and in [8] was “inactive” throughout.

On to `N#Cc1cc2nc(O)c(O)nc2cc1[N+](=O)[O-]`, for which the Potency result in assay [1], in [2], in assay [4], in assay [5], in assay [6] and in assay [7] was “inactive” each time. Also, the Potency entry in assay [8] is “inactive”.

As for `O=C1OC(=O)C2C3CCC(O3)C12` (stereo unspecified), the Potency entry in assay [1], in assay [2], in assay [3], in assay [4], in [5] and in assay [6] was “inactive” in each case. Further, the Potency result in [7] and in assay [8] was “inactive” each time.

Take `O=c1ccn([C@@H]2O[C@H](COP(=O)(O)OP(=O)(O)O)[C@@H](O)[C@H]2O)c(=O)[nH]1`: the Potency result in assay [1], in assay [2], in assay [3], in assay [4], in assay [5] and in [6] was “inactive” in each case. Besides, the Potency entry in assay [7] and in assay [8] was “inactive” in each case.

For `O=c1cc(O)cc(/C=C/c2ccc(O)c(O)c2)o1`, the Potency entry in assay [1], in assay [2], in assay [3], in assay [4], in [5] and in [6] was “inactive” in each case. The Potency result in assay [7] and in assay [8] was “inactive” in each case.

`O=C1Nc2ccc(I)cc2/C1=C/c1cc(Br)c(O)c(Br)c1`: the Potency entry in assay [1], in [2], in assay [3], in assay [4], in assay [5] and in [9] was “inactive” each time. Also, the Potency result in assay [10], in assay [7] and in assay [8] was “inactive” each time. In assay [11], the max response was -8.13%.

On to `CCN(CC)CCCCCCCCOC(=O)c1cc(OC)c(OC)c(OC)c1`, for which the Potency entry in [1], in [2], in assay [3], in assay [4], in assay [5] and in [6] was “inactive” throughout. Moreover, the Potency result in [7] and in assay [8] was “inactive” in each case.

On to `Nc1ccc2c3c(cccc13)C(=O)NC2=O`, for which the Potency entry in assay [1], in [2], in assay [4], in assay [5], in assay [6] and in assay [7] was “inactive” each time. Moreover, the Potency result in assay [8] is “inactive”.

As to `CC[n+]1c(/C=C/C=C2/N(C)c3ccccc3C2(C)C)sc2ccccc21`, the Potency result in assay [1], in assay [2], in assay [4] and in [5] was “inactive” throughout. Further, the Potency was 233 nM (active) in assay [6], 213 nM (active) in assay [7] and 233 nM (active) in assay [8].

Regarding `CC(C)[C@H](NC(=O)OCc1ccccc1)C(=O)N[C@H](C=O)Cc1ccccc1` (Cbz-Val-Phe-aldehyde), the Potency entry in assay [1], in assay [2], in assay [3], in assay [4], in [5] and in [6] was “inactive” in each case. The Potency result in [7] and in assay [8] was “inactive” throughout.

Consider `O=C(O)Cc1ccc(O)c(O)c1`, for which the Potency entry in [1], in [2], in assay [3], in [4], in assay [5] and in assay [6] was “inactive” in each case. In addition, the Potency result in assay [7] and in [8] was “inactive” each time.

Turning to `COc1cc(C(O)CO)ccc1O` (stereo unspecified), the Potency entry in [1], in assay [2], in assay [3], in assay [4], in assay [5] and in assay [6] was “inactive” each time. In addition, the Potency entry in [7] and in [8] was “inactive” throughout.

(Values after PubChem BioAssay (NCATS).)
